Experimental findings from PubChem BioAssay (NCI) are described below.

What all share (assay): NCI-60 one-dose screen, 48 h (100 = growth as untreated, 0 = no growth, -100 = all killed)
Holding throughout (conditions): 10 µM unless noted

The subject of test [1] is NCI-H23 lung.
For test [2], the system named is NCI-H226 lung.
The test system of test [3] is NCI-H322M lung.
In test [4] the test system is HOP-62 NSCLC.
The subject of test [5] is NCI-H460 lung.
The subject of test [6] is HOP-92 NSCLC.
The subject of test [7] is NCI-H522 lung.
Test [8] concerns A549/ATCC NSCLC.
Test [9] concerns 786-0 renal.
Test [10] has as its system COLO 205 colon.
The subject of test [11] is DU-145 prostate.
Test [12] concerns K-562 leukemia.
The subject of test [13] is MALME-3M melanoma.
Test [14] has as its system MDA-MB-231 breast.
In test [15] the test system is RXF 393 renal.
Test [16] relates to SF-268 CNS.
Test [17] has as its system SF-295 CNS.
The subject of test [18] is SF-539 CNS.
Test [19] deals with UACC-257 melanoma.
The subject of test [20] is M14 melanoma.

Compounds without any hit were thinned out: in the full panel of roughly 83,000, 20% have a hit.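 A percent growth of 40 corresponds to 60% growth inhibition; 0 means no net growth; -100 means all cells died. Active threshold: below 10.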 Values without a mark were called inactive. Activity calls are given as the source filed them.

Consider `Cc1ccc(-c2nc(SCC(=O)N3CCN(c4cc5c(cc4F)c(=O)c(C(=O)O)cn5C4CC4)CC3)nc(Cl)c2C#N)cc1`, for which the growth in [1] is 100%; in [2], 104%; in [3] it was 101%; in test [4], 90.4%; in [5], 103%; in test [6], 112%. For the same molecule, the growth in test [7] is 93.8%; in test [8], 107%; in test [9] it was 97.8%; in test [10] it was 108%; in [11], 106%; in [12] it was 98.2%. The growth in test [13] is 106%; in test [14], 99.7%; in test [15], 106%; in [16], 93.5%; in test [17] it was 97.4%; in test [18], 100%. The results for the growth in test [19] and in test [20] were 99.3% and 99%, respectively.

For `COc1cc(/C=C2\C(=O)N(CCCOc3cc(O)c4c(=O)cc(-c5ccccc5)oc4c3)c3ccccc32)cc(OC)c1O`, the growth in [1] was 87.9%; in test [2] it was 94.5%; in test [3], 89.9%; in test [4], 71.7%; in test [5], 89.4%; in test [6] it was 72.1%. In addition, the growth is 36.4% in test [7]; 74.5% in [8]; 92.8% in [9]; 82.6% in test [10]; 86.2% in test [11]; 21.2% in test [12]. Moreover, the growth in test [13] is 78.5%; in test [14], 97.5%; in [15] it was 91.6%; in [16] it was 78.5%; in test [17], 101%; in [18], 80.7%. For the same molecule, the growth in test [19] is 90.9%; in [20] it was 57.1%.

Take `CC1SC(c2ccccc2O)N(NC(=O)CCC(=O)c2nc3ncccc3[nH]2)C1=O` (stereo not given): the growth was 86.5% in [1]; 80.7% in test [2]; 93.4% in [3]; 87.8% in test [4]; 103% in [5]; 79.2% in test [6]. The growth in [7] was 95.5%; in test [8], 96.2%; in test [9], 90.3%; in [10] it was 110%; in [11] it was 102%; in test [12], 109%. Moreover, the growth in test [13] was 94%; in [14] it was 103%; in [15] it was 96.4%; in [16], 95.7%; in [17], 96.2%; in test [18], 93.1%. The figures for the growth in test [19] and in test [20] were 99.4% and 97.6%, respectively.

Consider `c1cc(OCCCCCOc2cccc(-c3nc4ccccc4[nH]3)c2)cc(-c2nc3ccccc3[nH]2)c1`, for which the growth in [1] is 3% (active); in [2], 10.2%; in [3], 23.1%; in test [4], 39.1%; in test [5], 6.73% (active); in test [6] it was -29.3% (active). Moreover, the growth is -14.8% (active) in test [7]; 13.9% in test [8]; 19.8% in test [9]; -59.1% (active) in [10]; 33.2% in test [11]; 9.81% (active) in test [12]. Besides, the growth was -13.6% (active) in test [13]; 19.6% in test [14]; 6.51% (active) in test [15]; 61.3% in test [16]; 8.95% (active) in test [17]; 28.3% in [18]. The growth was 22.9% in test [19] and 20.1% in test [20].

Turning to `COc1cccc(-c2cn3nc(-c4cn(C)c5ccccc45)sc3n2)c1`, the growth in [1] was 90%; in test [2], 89.6%; in test [3], 96.9%; in [4], 96.5%; in test [5], 101%; in test [6], 81.8%. The growth was 67.6% in test [7]; 94.6% in test [8]; 104% in test [9]; 108% in test [10]; 106% in [11]; 48% in test [12]. Moreover, the growth is 84.1% in test [13]; 85.6% in test [14]; 104% in [15]; 94.8% in test [16]; 96.3% in test [17]; 94% in test [18]. Besides, the growth was 97.5% in test [19] and 84.3% in test [20].

Take `COc1ccc(C2CC(n3ccnc3)c3cc(OC)c(OC)c(OC)c32)cc1O` (stereo not given): the growth was 91.5% in test [1]; 97.4% in test [2]; 102% in test [3]; 80.8% in test [4]; 78.7% in [5]; 59.6% in test [6]. Moreover, the growth in [7] is 50.1%; in test [8] it was 55.8%; in [9], 91.7%; in [10] it was 107%; in [11] it was 102%; in test [12], 44.7%. The growth in test [13] is 73.2%; in test [14], 81%; in test [15] it was 70.8%; in [16] it was 90%; in test [17], 57.5%; in test [18], 89.8%. Moreover, the growth in [19] is 58.5%; in test [20], 73.1%.

Regarding `N#Cc1nn(-c2cc(=O)[nH]c3ccc(Br)cc23)c(N)c1C#N`, the growth in test [1] was 102%; in [2] it was 98.4%; in [3], 93.3%; in test [4], 83.2%; in test [5], 105%; in test [6], -90.8% (active). Moreover, the growth was 78.4% in test [7]; 101% in test [8]; 97.4% in test [9]; 80% in test [10]; 117% in test [11]; -12.4% (active) in test [12]. Moreover, the growth is 89.4% in [13]; 85.3% in test [14]; 115% in [15]; 108% in [16]; 101% in test [17]; 105% in test [18]. Moreover, the growth in test [19] is 93.4%; in [20], 90.1%.

Consider `O=C(Nc1ccccc1O)c1ccc(CNc2ccnc(C(F)(F)F)c2)cc1`, for which the growth in test [1] is 39.1%; in test [2], 68.9%; in test [3] it was 56.4%; in [4] it was 60.3%; in [5], 38.8%; in test [6] it was 78.2%. The growth in test [7] is 34.3%; in test [8], 56.5%; in test [9], 45.4%; in [10], 112%; in test [11], 59%; in test [12] it was 18.2%. Also, the growth is 22% in test [13]; 62.9% in test [14]; 80.6% in test [15]; 54.8% in test [16]; 36% in test [17]; 39.1% in test [18]. Moreover, the growth in [19] was 46.4%; in [20] it was 34%.
